# According to PubChem BioAssay (EPA / NIEHS):
# Inconclusive results are not listed. Calls of active or inactive are those of the source. Rule for the calls, unless noted: active = hit-call score of the fitted dose curve at least 0.9, where 1 is the maximum; inactive = score below 0.9.
# Experiments:
# [1] = TAMU_PeakParms_SingleDonor1434_Chronotropy: Texas A&M University (TAMU) 1.5-hr Human Induced Pluripotent Stem Cell (iPSC)-derived Cardiomyocytes Calcium (Ca+2) Flux Assay for Cardiotoxicity: Chronotropy (changes in peak frequency) (AID 2284217); conditions: actives raise or lower the signal
# Outline: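 Beat frequency of single-donor iPSC cardiomyocytes was recorded through a calcium-sensitive dye 1.5 hours after exposure to four concentrations up to 100 uM. An EC05 point of departure was derived.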
# [2] = TAMU_HCS_1.5hr_SingleDonor1434_Cytotoxicity: Cytotoxicity Assessment using High-content Screening (HCS) Fluorescent Imaging for the Texas A&M University (TAMU) 1.5-hr Human Induced Pluripotent Stem Cell (iPSC)-derived Cardiotoxicity Assay (AID 2284234; active = hit-call score of the fitted dose curve at least 0.9, where 1 is the maximum)
# Outline: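 Nuclear counts from Hoechst 33342 imaging define cytotoxicity here, with EC10 (10% cell-count loss relative to DMSO) as point of departure. iPSC cardiomyocytes received 0.2-100 uM test chemical in 0.5% DMSO for 1.5 h at 37 C.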
# [3] = CCTE_Mundy_HCI_Cortical_Synap_Neur_Matur_NeuriteSpotCountPerNeuron: CCTE's Synaptogenesis and Neurite Maturation Assay in rat cortical cells for Neurite Spot Count per Neuron Count, Mundy Lab (AID 2284215)
# Outline: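 Read-out: neurite-associated synaptophysin puncta per neuron, imaged by high-content analysis after MAP2, synaptophysin and Hoechst staining. Rat primary cortical cultures, dosed DIV 7 through DIV 12; DMSO served as baseline.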
# [4] = CCTE_Mundy_HCI_Cortical_Synap_Neur_Matur_SynapseCount: CCTE's Synaptogenesis and Neurite Maturation Assay in rat cortical cells for Synapse Count, Mundy Lab (AID 2284218)
# Outline: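 Endpoint: synapses/neuron by HCI (synaptophysin puncta on MAP2-labelled neurites, Hoechst nuclei). Rat primary cortical cells, AraC DIV 5, dosed DIV 7, fixed DIV 12; DMSO negative control.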
# [5] = CCTE_Mundy_HCI_hN2_NOG_NeuriteCount: CCTE's Neurite Outgrowth Assay in human hN2 cells for Neurite Count, Mundy Lab (AID 2284219; active = hit-call score of the fitted dose curve at least 0.9, where 1 is the maximum)
# Outline: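 In this morphology assay, hNP1-derived neurons received test chemical 2 h post-plating and were fixed two days later in warm paraformaldehyde/sucrose containing Hoechst 33342. Neurites, labelled by rabbit anti-βIII-tubulin (1:800) and Alexa Fluor-488 (1:500), were counted automatically.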
# [6] = CCTE_Mundy_HCI_hN2_NOG_NeuriteLength: CCTE's Neurite Outgrowth Assay in human hN2 cells for Neurite Length, Mundy Lab (AID 2284220; active = hit-call score of the fitted dose curve at least 0.9, where 1 is the maximum)
# Outline: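 Read-out is neurite length from high-content imaging of βIII-tubulin/Alexa Fluor-488-labelled neurons, referenced to DMSO controls.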
# [7] = CCTE_Mundy_HCI_hN2_NOG_NeuronCount: CCTE's Neurite Outgrowth Assay in human hN2 cells for Neuron Count, Mundy Lab (AID 2284221; active = hit-call score of the fitted dose curve at least 0.9, where 1 is the maximum)
# Outline: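 Read-out is the number of betaIII-tubulin-positive neurons imaged by automated high-content analysis, with DMSO as negative control.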
# [8] = CCTE_Mundy_HCI_Cortical_Synap_Neur_Matur_NeuriteCount: CCTE's Synaptogenesis and Neurite Maturation Assay in rat cortical cells for Neurite Count, Mundy Lab (AID 2284222);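 note: exposure from day 7 to day 12 in vitro with readout at day 12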
# Outline: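 Chemical exposure runs DIV 7–12 in rat cortical cultures, glia suppressed by AraC at DIV 5; measurement is at DIV 12. Imaging-derived neurite counts are fitted against DMSO baseline.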
# [9] = CCTE_Mundy_HCI_Cortical_Synap_Neur_Matur_CellBodySpotCount: CCTE's Synaptogenesis and Neurite Maturation Assay in rat cortical cells for Cell Body Spot Count, Mundy Lab (AID 2284223)
# Outline: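 Read-out: cell body-associated synaptophysin puncta per neuron, imaged after MAP2, synaptophysin and Hoechst staining. Rat cortical cells, AraC DIV 5, chemical dosing DIV 7, fixation DIV 12. Activity fitted in positive direction relative to DMSO baseline.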
# [10] = CCTE_Mundy_HCI_hNP1_Pro_ResponderAvgInten: CCTE's Proliferation Assay in human neuroprogenitor cells, Mundy Lab (AID 2284224; active = hit-call score of the fitted dose curve at least 0.9, where 1 is the maximum;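 note: human neural progenitor cells hNP1 derived from WA09 embryonic stem cells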)
# Outline: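 Proliferation read as average intensity of BrdU-positive cells, imaged at 26.25 h post-dosing: chemical exposure started after 40–44 h culture, BrdU during final 4 h, paraformaldehyde fixation. Positive-direction fit relative to DMSO.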
smiles,measurement,setting,value
CC(C)(c1cc(Br)c(O)c(Br)c1)c1cc(Br)c(O)c(Br)c1,outcome,[1],inactive
same,AC50,[2],84.8 µM (active)
CN(C)c1ccc(C(=C2C=CC(=[N+](C)C)C=C2)c2ccc(N(C)C)cc2)cc1,outcome,[1],inactive
same,AC50,[2],4.8 µM (active)
CN1C(=O)CC[C@H]1c1cccnc1,outcome,[3],inactive
same,outcome,[4],inactive
same,outcome,[5],inactive
same,outcome,[6],inactive
same,outcome,[7],inactive
same,outcome,[8],inactive
same,outcome,[9],inactive
c1ccc2ccccc2c1,AC50,[1],9.92 µM (active)
same,outcome,[2],inactive
Oc1ccccc1,outcome,[3],inactive
same,outcome,[4],inactive
same,outcome,[5],inactive
same,outcome,[6],inactive
same,outcome,[7],inactive
same,outcome,[8],inactive
same,outcome,[9],inactive
CC/C(=C(/CC)c1ccc(O)cc1)c1ccc(O)cc1,AC50,[3],14.3 µM (active)
same,outcome,[1],inactive
same,AC50,[4],15.4 µM (active)
same,AC50,[5],9.12 µM (active)
same,AC50,[6],7.97 µM (active)
same,AC50,[7],3.72 µM (active)
same,outcome,[8],inactive
same,outcome,[9],inactive
same,outcome,[10],inactive
same,AC50,[2],50 µM (active)
O=C1O[C@H]([C@@H](O)CO)C(O)=C1O,outcome,[3],inactive
same,outcome,[1],inactive
same,outcome,[4],inactive
same,outcome,[8],inactive
same,outcome,[9],inactive
CCCOC(=O)c1cc(O)c(O)c(O)c1,AC50,[1],50 µM (active)
same,outcome,[2],inactive
